Shown is part of a subset that was picked to be rich in hits.
SARS PLpro yeast – blocks SARS-CoV papain-like protease in a yeast assay. actives 0.19% (n = 330,000). Potency, µM (titrated, usually from 32.9 µM), inactives show top-dose activity, positive = growth rescue, usual class: activators. S. cerevisiae expressing SARS-CoV PLpro, growth rescue. AID 485353; calls by dose curve; also: potency is read from the fitted curve at half-maximal effect; 0% is about no effect; nearly all actives have a fitted effect of over 55% in size
Cycloheximide cs – counter-screen hit for Shiga toxin inhibitors, cycloheximide. cell reporter, cycloheximide protein synthesis inhibition counterscreen. max response, %. actives 12% (n = 300,000); in the data active = max response mostly above about 13%, no sharp cut-off; inactive = mostly below about 14%; also: read at 38.3 µM for the half of the compounds with a filed dose; 0% is about no effect
AmpC inh detg – blocks E. coli AmpC beta-lactamase in detergent assay. P00811. AmpC hydrolysis of nitrocefin, absorbance 480 nm, 0.01% Triton. Potency, µM (highest dose often 114 µM), without a hit: top-dose activity change, negative = inhibition, usual class: inhibitors. actives 0.041% (n = 370,000);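 also: potency is read from the fitted curve at half-maximal effect; 0% = no-compound wells and -100% = no-enzyme wells; nearly all actives have a fitted effect of over 25% in size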
Target sequence (P00811 whole entry, looked up): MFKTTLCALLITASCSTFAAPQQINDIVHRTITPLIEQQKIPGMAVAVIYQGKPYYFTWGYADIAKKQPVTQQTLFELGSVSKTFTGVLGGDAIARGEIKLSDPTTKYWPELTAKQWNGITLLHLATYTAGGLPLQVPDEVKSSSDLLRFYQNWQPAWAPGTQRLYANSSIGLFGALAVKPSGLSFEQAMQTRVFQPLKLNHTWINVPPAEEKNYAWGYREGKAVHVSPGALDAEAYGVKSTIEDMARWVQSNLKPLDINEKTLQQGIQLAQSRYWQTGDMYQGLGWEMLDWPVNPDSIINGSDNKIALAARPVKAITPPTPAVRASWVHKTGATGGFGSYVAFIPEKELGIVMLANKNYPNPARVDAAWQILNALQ
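AmpC (5.3 nM in the dispensed reagent) in 20 mM phosphate pH 7.0 with 0.01% (detergent screen) or 0.0001% Triton X-100 was preincubated with compounds for 15 min at room temperature. Nitrocefin was then added from an 800 uM solution, and hydrolysis was followed at 480 nm.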
Shiga inhibitor – blocks Shiga toxin action in Vero cells. Vero cells, Shiga toxin protein synthesis inhibition reporter. inhibition, % at 38.7 µM. actives 9.2% (n = 290,000); in the data active = inhibition mostly above about 28%, no sharp cut-off; inactive = mostly below about 43%; also: 0% is about no effect
AMA1 RON2 block – disrupts binding of P. falciparum AMA1 to RON2 | Potency, µM (series often up to 58.2 µM), without a hit: at the highest dose activity change, negative = inhibition, actives largely listed as inhibitors | actives 0.2% (n = 360,000) | AlphaScreen AMA1-biotinylated RON2 peptide binding;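 also: potency is read from the fitted curve at half-maximal effect; 0% = vehicle wells and -100% = peptide control; nearly all actives have a fitted effect of over 45% in size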
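AMA1 (3D7) with his tag at 25 nM final met compounds first, then biotinylated RON2 peptide at 25 nM; detection used donor plus acceptor beads, 10 µg/mL apiece, read by AlphaScreen after 30 min at room temperature.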
AmpC no deterg – inhibitors of E. coli AmpC beta-lactamase without detergent. P00811. Potency, µM (titrated, usually from 57.1 µM), for the others: top-dose activity change, negative = inhibition, hits mostly inhibitors. actives 0.52% (n = 330,000). AmpC nitrocefin hydrolysis, absorbance 480 nm, 0.0001% Triton;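 also: potency is read from the fitted curve at half-maximal effect; plate controls were no compound for no effect and no enzyme for full effect; nearly all actives have a fitted effect of over 20% in size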
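AmpC (5.3 nM in the dispensed reagent) in 20 mM phosphate pH 7.0 with 0.01% (detergent screen) or 0.0001% Triton X-100 was preincubated with compounds for 15 min at room temperature. Nitrocefin was then added from an 800 uM solution, and hydrolysis was followed at 480 nm.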
An asterisk follows results filed as active; [ ] = dose if it differs, or a comment. Unless noted, calls follow the shape of the dose curve; as a rule, active = well fitted curve in the direction sought with a large enough effect; inconclusive = small, poorly fitted or top-dose-only effect, or another doubt; inactive = no such curve, though single readings can be large; an effect the other way counts as inactive or inconclusive.

Screening CC(=O)Nc1ccc(NC(=S)NC(=O)c2oc3ccccc3c2C)cc1 returned SARS PLpro yeast -0.5%, Cycloheximide cs -2.9, AmpC inh detg -6.2%, Shiga inhibitor -5.0, AMA1 RON2 block -0.8% and AmpC no deterg -22.3%.
Cc1ccc(/C=C2\C(=O)Nc3ccccc32)o1 was read as SARS PLpro yeast -114.0%, Cycloheximide cs 17.5*, AmpC inh detg -20.6%, Shiga inhibitor 21.1, AMA1 RON2 block -12.3% and AmpC no deterg -22.1%.
For O=C(C[n+]1ccc(-c2ccccc2)cc1)Nc1ccc([N+](=O)[O-])cc1 the results were SARS PLpro yeast 4.3%, Cycloheximide cs 1.3, AmpC inh detg inconclusive, Shiga inhibitor -5.8, AMA1 RON2 block -1.8% and AmpC no deterg -4.1%.
For Cc1cc(C)n2c(Nc3ccc4c(c3)OCCO4)c(-c3ccccn3)nc2n1 the results were AMA1 RON2 block 8.91µM*.
`COc1ccc(Nc2nc(Cl)nc(NCCO)n2)cc1` gave SARS PLpro yeast 6.7%, Cycloheximide cs 8.5, AmpC inh detg -17.2%, Shiga inhibitor -10.9, AMA1 RON2 block 8.5% and AmpC no deterg -16.3%.
`Cc1nnc(SCC(=O)N2CCN(C(=O)c3ccco3)CC2)n1-c1ccccc1` gave SARS PLpro yeast -0.1%, Cycloheximide cs -2.6, AmpC inh detg -5.9%, Shiga inhibitor -8.0, AMA1 RON2 block 8.4% and AmpC no deterg -0.1%.
For CCOC(=S)SCc1cn2ccc(C)cc2n1 the results were SARS PLpro yeast 10.5%, Cycloheximide cs 33.7*, AmpC inh detg -0.6%, Shiga inhibitor 11.9, AMA1 RON2 block -17.1% and AmpC no deterg -21.9%.
COc1cc(N=Nc2ccccc2C(=O)O)ccc1O was read as SARS PLpro yeast -0.1%, Cycloheximide cs 5.0, AmpC inh detg -6.7%, Shiga inhibitor 14.1, AMA1 RON2 block -5.6% and AmpC no deterg -24.4%.
`Cc1cc(/C=C2/C(=O)N(C)C(=S)N2C)c(C)n1C1CC1` gave SARS PLpro yeast -5.1%, Cycloheximide cs 14.5*, AmpC inh detg -15.9%, Shiga inhibitor 20.3, AMA1 RON2 block -16.0% and AmpC no deterg 5.9%.
For NC(=O)C1(N2CCCCC2)CCN(Cc2nc3ccccc3c(=O)[nH]2)CC1 the results were SARS PLpro yeast 1.3%, Cycloheximide cs 2.9, AmpC inh detg 3.7%, Shiga inhibitor -4.4, AMA1 RON2 block 17.3% and AmpC no deterg 0.316µM*.
Screening CSc1ccccc1NC(=O)c1cc(CC(C)C)on1 returned SARS PLpro yeast -8.2%, Cycloheximide cs 62.3*, AmpC inh detg 4.3%, Shiga inhibitor 69.5*, AMA1 RON2 block 36.6% and AmpC no deterg 10µM*.
For Cc1cccn2cc(-c3ccc4c(c3)NC(=O)CO4)nc12 the results were SARS PLpro yeast -1.4%, Cycloheximide cs 31.1*, AmpC inh detg -5.8%, Shiga inhibitor 60.9*, AMA1 RON2 block 1.5% and AmpC no deterg -16.6%.
For Oc1ccc2ccccc2c1C=Nc1ccc(N2CCOCC2)cc1 the results were SARS PLpro yeast -9.7%, Cycloheximide cs 20.5, AmpC inh detg -2.3%, Shiga inhibitor -2.3, AMA1 RON2 block -4.4% and AmpC no deterg 158.9%.
For Cc1ccc2c(=O)cc(C(=O)Nc3sc4c(c3C(=O)NCc3ccco3)CCCC4)oc2c1C the results were AmpC inh detg 19.9%.
COc1cc(OC)cc(-c2sc3ccc(OC)cc3c2-c2ccc(OCCN3CCCCC3)cc2)c1 was read as SARS PLpro yeast -3.1%, AMA1 RON2 block inconclusive and AmpC no deterg 27.3%.
`O=C(Nc1ccc(Cl)cc1)Nc1ccc(N2CCOCC2)cc1` gave SARS PLpro yeast 2.7%, Cycloheximide cs 19.3*, AmpC inh detg -1.2%, Shiga inhibitor 30.4*, AMA1 RON2 block -3.5% and AmpC no deterg -54.0%.
Screening CN(CC1COc2ccccc2O1)C(=S)Nc1ccccc1F (configuration not stated) returned SARS PLpro yeast -9.4%, Cycloheximide cs 8.2, AmpC inh detg 2.5%, Shiga inhibitor 24.6, AMA1 RON2 block -5.3% and AmpC no deterg -9.2%.
For CCCCc1ccc(NC(=O)CSc2nc(=O)[nH]c3c2CCCC3)cc1 the results were AmpC inh detg 3.7%.
CCN(CC)c1ccc(NC(=O)c2cncc(Br)c2)cc1 was read as SARS PLpro yeast 1.9%, Cycloheximide cs 42.8*, AmpC inh detg inconclusive, Shiga inhibitor 59.8*, AMA1 RON2 block -4.7% and AmpC no deterg -51.7%.
For COC(=O)c1ccc(Nc2ncnc3c2cnn3-c2cccc(C)c2)cc1 the results were SARS PLpro yeast 3.2%, Cycloheximide cs 9.9, AmpC inh detg inconclusive, Shiga inhibitor 8.9, AMA1 RON2 block -0.5% and AmpC no deterg -16.2%.
Screening N#C/C(=C\c1cccnc1)c1ccc([N+](=O)[O-])cc1 returned SARS PLpro yeast -12.5%, Cycloheximide cs 5.1, AmpC inh detg inconclusive, Shiga inhibitor 15.2, AMA1 RON2 block -0.8% and AmpC no deterg -18.8%.
For CCOC(=O)N1CCN(C(=O)C2CCC(=O)N(CCc3ccccc3)C2)CC1 (configuration not stated) the results were AMA1 RON2 block 11.8%.
`N=C1/C(=C\c2ccc(OC(=O)c3ccccc3Cl)cc2)C(=O)N=C2SC(N3CCOCC3)=NN12` gave SARS PLpro yeast -6.6%, Cycloheximide cs 24.3*, AmpC inh detg -14.3%, Shiga inhibitor 58.0*, AMA1 RON2 block 49.8% and AmpC no deterg -34.2%.
Screening O=C(Nc1ccc(-c2csc(Nc3cccc(C(F)(F)F)c3)n2)cc1)c1ccccc1 returned SARS PLpro yeast -3.3%, Cycloheximide cs -2.6, AmpC inh detg -5.2%, Shiga inhibitor -0.4, AMA1 RON2 block -3.8% and AmpC no deterg -50.8%.
CC(C)c1ccc(NC(=O)CSc2nc(=O)[nH]c3c2CCCC3)cc1 was read as SARS PLpro yeast 3.7%, AmpC inh detg -14.8%, AMA1 RON2 block -5.9% and AmpC no deterg 35.5µM*.

Source: PubChem BioAssay (National Center for Advancing Translational Sciences (NCATS))
